Screens: PubChem, several laboratories
S1P3 antagonist: S1P3 receptor antagonists, primary screen, cell-based | CHO S1P3 NFAT-BLA reporter, FRET fluorescence, antagonist mode | inhibition, % at 4.98 µM | 0.27% of 170,000 active | AID 485, 2006;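 active means inhibition above the plate cutoff, the mean inhibition of test wells on that plate plus 3 SD, cut at about 28% in these data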;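 further: cells challenged with S1P at its EC80 of 0.8 µM; blue over green emission ratio from cleaved BLA substrate after 4 h stimulation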
S1P4 antag: S1P4 receptor antagonists, primary screen, cell-based; Sphingosine 1-phosphate receptor 4 (Homo sapiens), O95977; inhibition, % at 4.98 µM; S1P4-expressing cells, antagonist mode, reporter read-out; AID 1510, 2009; 0.26% of 220,000 active; in the data active means inhibition above about 29%
Target sequence (O95977 whole entry, looked up): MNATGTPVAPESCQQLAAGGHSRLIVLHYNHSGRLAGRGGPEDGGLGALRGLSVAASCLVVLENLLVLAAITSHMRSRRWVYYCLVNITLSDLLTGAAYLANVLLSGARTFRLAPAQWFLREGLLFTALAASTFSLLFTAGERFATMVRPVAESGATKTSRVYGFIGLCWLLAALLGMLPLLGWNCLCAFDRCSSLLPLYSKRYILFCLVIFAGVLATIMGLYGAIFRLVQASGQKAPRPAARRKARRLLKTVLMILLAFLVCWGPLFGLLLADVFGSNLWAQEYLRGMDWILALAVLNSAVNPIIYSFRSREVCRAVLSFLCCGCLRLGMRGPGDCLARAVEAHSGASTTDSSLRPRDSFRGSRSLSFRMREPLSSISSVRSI
AI-2 QS modul: Vibrio harveyi AI-2 quorum sensing modulators, primary screen, JMH597 strain, luminescence/OD600 ratio | Vibrio harveyi JMH597 AI-2 luminescence/OD600 ratio, 9 h; active compounds read low; strain lacks LuxN and CqsS sensors; 0 = neutral-control median | activity change, % at 7.5 µM | 0.4% of 300,000 active | AID 2094, 2009; in the data active means activity change below about -75%, passing the limit was not always enough;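 further: luminescence divided by OD600 gain over 9 h not by final OD600 alone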
Hsp70 activator: Hsp70 transcriptional activators, primary screen, cell-based, HeLa, Hsp70 promoter luciferase, luminescence, 10 µM; HeLa Hsp70 promoter luciferase reporter; scaled: vehicle 0, proteasome-inhibitor control 100%; activation, % at 10 µM; 0.04% of 200,000 active; AID 1203, 2008;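 active means activation above the mean across all tested compounds plus 3 SD, cutoff set per campaign, cut at about 5.5% in these data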
S1P4 agonist: S1P4 receptor agonists, primary screen, cell-based | S1P4-expressing cell line, agonist reporter assay | activation, % at 4.98 µM | AID 1509, 2009 | Sphingosine 1-phosphate receptor 4 (Homo sapiens), O95977 | 0.35% of 220,000 active; in the data active means activation above about 11%
Hits are given with their value; n = inactive; u = inconclusive; x = no result given. Hits are enriched below; roughly 0.97% of the tested compounds scored in any of these assays.

SMILES | S1P3 antagonist | S1P4 antag | AI-2 QS modul | Hsp70 activator | S1P4 agonist
COc1cc(/C=N/NC(=O)CN(Cc2ccco2)S(=O)(=O)c2ccccc2)ccc1O | n | n | n | n | n
Fc1ccc(CSc2nnc(-c3ccncc3)o2)cc1 | n | n | -78 | n | n
COCC(=O)N1CCC(Oc2ccc(C(=O)N3C[C@@H]4CCC[C@H]3C4)cc2)CC1 | x | x | n | x | x
CN=c1scc(C)n1/N=C/c1cc(Br)c(O)c(OC)c1 | n | n | n | n | n
CCOc1ccc(NC(=O)CN(C)C(=O)c2ccc3nc(CC)c(CC)nc3c2)cc1OCC | x | x | n | x | x
Cc1ccc(Oc2coc3cc(O)ccc3c2=O)cc1 | x | x | -93.9 | x | x
O=C(CSc1n[nH]c(-c2ccncc2)n1)c1ccccc1 | 71.8 | n | n | n | n
O=c1[nH]c(=O)n([C@H]2C[C@H](O)[C@@H](CO)O2)cc1F | n | n | -99.0 | n | n
CC1CC(=O)c2c(cc3c(-c4c(O)cc(O)c5c(O)c6c(cc45)OC(C)CC6=O)c(O)cc(O)c3c2O)O1 (stereo not drawn) | n | n | -81.7 | n | n
Cn1cc(/C=N/n2cnc3scc(-c4ccc(Cl)cc4)c3c2=O)c2ccccc21 | 56.4 | n | n | n | n
CN(C)c1ccc(C(=O)Nc2nc3c(s2)CCCC3)cc1 | 90.2 | n | n | n | n
N#C/C(N=Nc1ccccc1O)=N\Nc1ccccc1O | x | x | n | x | x
COc1ccc(CC(=O)N2CCN=C2SC)cc1 | n | n | n | n | n
O=C(N/N=C/c1cc([N+](=O)[O-])ccc1O)c1ccncc1 | n | n | -90.6 | x | n
Cc1ccc(NS(=O)(=O)c2ccc3[nH]c(=O)[nH]c3c2)cc1 | x | x | n | x | x
O=[N+]([O-])c1ccc(SCCO)nc1SCCO | n | n | n | x | n
COc1ccc(CCNc2nc(C)nc3c2nnn3Cc2ccccc2)cc1OC | x | x | n | x | x
CCOc1ccc(S(=O)(=O)c2c[nH]c3ccccc3c2=O)cc1 | x | x | -85.2 | x | x
CC1=C(C(N)=O)C(c2ccccc2)n2nc(-c3ccncc3)nc2N1 (stereo not drawn) | n | n | n | n | n
CCCCN(C(=O)c1cccc(-n2cccc2)c1)c1c(N)n(Cc2ccccc2)c(=O)[nH]c1=O | x | x | n | x | x
O=C(/C=C/c1ccccc1)NC(=S)NNC(=O)c1cccnc1 | x | n | -111 | n | n
Nc1ncc(Br)cc1S(=O)(=O)Nc1ccccc1F | x | x | n | x | x
CCCCCCCC(=O)Oc1ccc(C(=O)Nc2cc(C)on2)cc1 | x | x | n | x | x
COc1cccc(-c2cc(C(=O)Nc3c(C)nn(Cc4ccccc4)c3C)no2)c1 | 53.6 | n | n | n | n
O=C(c1cccc(S(=O)(=O)N2CCN(c3ccc(F)cc3)CC2)c1)N1CCCC(C(F)(F)F)C1 (stereo not drawn) | x | x | n | x | x
SMILES | S1P3 antagonist | S1P4 antag | AI-2 QS modul | Hsp70 activator | S1P4 agonist
CCOC(=O)c1c(S(=O)(=O)NCC(=O)NCc2ccccc2Cl)c(C)n(C)c1C | x | x | n | x | x
O=C(Nc1ccccc1)C1=C(c2ccccc2)S(=O)(=O)CCS1(=O)=O | n | 32 | u | n | n
NC(=O)C1(N2CCCCC2)CCN(C(=S)Nc2cc(F)cc(F)c2)CC1 | n | n | n | n | n
COc1ccc(-c2sc3ccc(N4CCOCC4)cc3c2-c2ccc(OC)c(F)c2)cc1 | x | x | n | x | x
CC(OC(=O)c1cccc(-n2cnnn2)c1)C(=O)NCc1ccccc1 (stereo not drawn) | x | x | n | x | x
CCOc1cc(S(=O)(=O)NCCCN2CCOCC2)c(C)cc1C | x | x | n | x | x
COc1cc(C2=NOC(C(=O)NC3CCCCC3)C2)cc(OC)c1OC (stereo not drawn) | 96 | n | n | n | n
COc1ccc(OCc2nc(-c3ccc(F)c(F)c3)cs2)cc1 | n | n | n | x | n
Cc1ccc(/C=N/Nc2cn[nH]c(=O)n2)o1 | n | n | n | n | n
O=C(O)CSCCc1ccccn1 | 56.4 | n | n | n | n
CC1CCN(S(=O)(=O)c2ccc(C(C)C)cc2)CC1 | n | n | -88 | n | n
O=S(=O)(Nc1cccc(-n2cnnn2)c1)c1cc(Br)ccc1Br | x | x | n | x | x
O=C1COc2ccc(C(=O)COC(=O)c3ccc(S(=O)(=O)C(F)F)cc3)cc2N1 | x | x | -94.0 | x | x
COc1cccc(C(=O)NCC2CCCN(C(=O)c3ccc(C=O)cc3)C2)c1OC (stereo not drawn) | x | x | n | x | x
O=C(N/N=C/c1ccc([N+](=O)[O-])s1)c1ccncc1 | n | n | -86.8 | n | n
O=[N+]([O-])c1cccnc1NCCc1ccccc1 | n | n | n | n | n
COc1ccccc1NC(=O)COC(=O)c1ccc([N+](=O)[O-])s1 | n | n | -87.0 | n | n
COc1cccc(SCC2CSc3nc4ccccc4c(=O)n32)c1 (stereo not drawn) | n | n | n | n | n
Cc1ccccc1NC(=O)CCC(=O)N/N=C/c1cc([N+](=O)[O-])ccc1O | n | n | -109.4 | n | n
c1ccc(CCc2nc(-c3cccnc3)no2)cc1 | n | n | -93 | n | n
CCOc1ccc(-c2nnn(CC(=O)NCc3ccco3)n2)cc1 | n | n | n | n | n
O=c1[nH]c(=S)[nH]c2sccc12 | n | n | n | n | n
CCC1OC23CCCCC2C(C#N)(C(=N)O3)C1(C#N)C#N (stereo not drawn) | x | n | n | n | n
Cc1nnc(NC(=O)CSc2nnc(Cc3cccn3C)n2-c2cccc(C(F)(F)F)c2)s1 | 88.1 | n | n | n | n
Brc1ccc2c(c1)CN1CCCC1=N2 | x | x | n | x | x
SMILES | S1P3 antagonist | S1P4 antag | AI-2 QS modul | Hsp70 activator | S1P4 agonist
Nc1ccn([C@@H]2O[C@H](CO)[C@@H](O)[C@@H]2O)c(=O)n1 | n | n | n | n | 12
COc1ccc(C(=O)NNC(=S)NC(=O)c2ccco2)cc1 | x | n | -149.5 | n | n
O=C(Cn1ccc2cc(S(=O)(=O)N3CCCC3)ccc21)NCCc1ccccc1 | x | x | n | x | x
Nc1ccccc1C#CC(=O)c1ccccc1 | x | x | -90.4 | x | x
CCOC(=O)N1CCN(S(=O)(=O)N2CCCC(C(=O)NCCc3ccc(OC)c(OC)c3)C2)CC1 (stereo not drawn) | x | x | n | x | x
O=C(NNC(=S)NC(=O)c1ccco1)c1ccc(F)cc1 | n | n | -103.9 | x | n
